# According to the supplement of paper PMC8728848:
# Many of the other results were omitted from the sample, so the strongest signals are more common in it than they were.
# B1: Arath Fbox LD (Arabidopsis thaliana) (protein)
# chain: EFSVWLEKASGKRCLMLSAMNLSIIWGDNPQYWQWIPIPESRFEKVAKLRDVCWFEIRGRTNTRVLSPRTRYSAYIVFKGVDKCYGFQNVAIEAAVGVVGQEPSRRLICFSEAIRRGRRNVVKPKQREDGWMEIELGEFFNDGGIMDNDEIEMSALETKQLNRKCGLIIQGIEIRPAKILAAASFLEQKLISEEDLNSAVDHHHHHH
# What was measured:
# Test in all cases: glycan array binding signal (z-score within array); higher = stronger binding
# Conditions in all cases: glycan notation: IUPAC condensed, linker removed
# [1] = molecular target: Fuc(a1-2)Gal(b1-3)GalNAc(b1-3)Gal
# Procedure, shortened: (§1)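 Glycan array data were curated from 3228 arrays in the Consortium for Functional Glycomics database and kept only where the protein sequence was available. Glycan names were converted to IUPAC-condensed notation, and columns mapping to the same glycan were averaged. The binding signal is a within-array Z-score, averaged across arrays of the same protein sequence at different concentrations or buffers and across linkers. Negative Z-scores can be read as non-binding.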
# [2] = molecular target: Fuc(a1-2)Gal(b1-3)GlcNAc(b1-3)[Neu5Ac(a2-6)Gal(b1-4)GlcNAc(b1-6)]Gal(b1-4)Glc
# Procedure, shortened: as §1
# [3] = molecular target: Fuc(a1-2)[GalNAc(a1-3)]Gal(b1-3)GlcNAc(b1-2)Man(a1-3)[Fuc(a1-2)[GalNAc(a1-3)]Gal(b1-3)GlcNAc(b1-2)Man(a1-6)]Man(b1-4)GlcNAc(b1-4)GlcNAc
# Procedure, shortened: as §1
# [4] = molecular target: Fuc(a1-2)[GalNAc(a1-4)]Gal(b1-4)GlcNAc
# Procedure, shortened: as §1
# [5] = molecular target: Fuc(a1-3)[Gal(b1-4)]GlcNAc(b1-2)Man(a1-3)[Fuc(a1-3)[Gal(b1-4)]GlcNAc(b1-2)Man(a1-6)]Man(b1-4)GlcNAc(b1-4)[Fuc(a1-6)]GlcNAc
# Procedure, shortened: as §1
# [6] = molecular target: Fuc(a1-3)[Gal(b1-4)]GlcNAc(b1-3)GalNAc
# Procedure, shortened: as §1
# Gal(a1-2)Gal = molecular target: Gal(a1-2)Gal
# Procedure, shortened: as §1
# Gal(a1-3)Gal(b1-3)GlcNAc = molecular target: Gal(a1-3)Gal(b1-3)GlcNAc
# Procedure, shortened: as §1
# [7] = molecular target: Gal(a1-3)Gal(b1-3)[Fuc(a1-4)]GlcNAc(b1-2)Man(a1-3)[Gal(a1-3)Gal(b1-3)[Fuc(a1-4)]GlcNAc(b1-2)Man(a1-6)]Man(b1-4)GlcNAc(b1-4)GlcNAc
# Procedure, shortened: as §1
# [8] = molecular target: Gal(a1-3)Gal(b1-4)GlcNAc(b1-2)Man
# Procedure, shortened: as §1
# [9] = molecular target: Gal(a1-3)[Gal(a1-4)]Gal(b1-4)GlcNAc
# Procedure, shortened: as §1
# Gal(b1-2)Gal = molecular target: Gal(b1-2)Gal
# Procedure, shortened: as §1
# Gal(b1-3)Gal = molecular target: Gal(b1-3)Gal
# Procedure, shortened: as §1
# [10] = molecular target: Gal(b1-3)GlcNAc(b1-2)Man(a1-3)[GlcNAc(b1-4)][Gal(b1-3)GlcNAc(b1-2)Man(a1-6)]Man(b1-4)GlcNAc(b1-4)GlcNAc
# Procedure, shortened: as §1
# [11] = molecular target: Gal(b1-3)GlcNAc(b1-3)Gal(b1-4)[Fuc(a1-3)]GlcNAc
# Procedure, shortened: as §1
# [12] = molecular target: Gal(b1-3)[Fuc(a1-4)]GlcNAc(b1-2)Man
# Procedure, shortened: as §1
# [13] = molecular target: Gal(b1-3)[Fuc(a1-4)]GlcNAc(b1-2)Man(a1-3)[Gal(b1-3)[Fuc(a1-4)]GlcNAc(b1-2)Man(a1-6)]Man(b1-4)GlcNAc(b1-4)[Fuc(a1-6)]GlcNAc
# Procedure, shortened: as §1
# Gal(b1-4)Gal = molecular target: Gal(b1-4)Gal
# Procedure, shortened: as §1
# [14] = molecular target: Gal(b1-4)GlcNAc(b1-3)Gal(b1-4)GlcNAc(b1-3)Gal(b1-4)GlcNAc
# Procedure, shortened: as §1
# [15] = molecular target: Gal(b1-4)GlcNAc(b1-3)Gal(b1-4)GlcNAc(b1-3)Gal(b1-4)GlcNAc(b1-3)Gal(b1-4)GlcNAc(b1-2)Man(a1-3)[Gal(b1-4)GlcNAc(b1-3)Gal(b1-4)GlcNAc(b1-3)Gal(b1-4)GlcNAc(b1-3)Gal(b1-4)GlcNAc(b1-2)Man(a1-6)]Man(b1-4)GlcNAc(b1-4)[Fuc(a1-6)]GlcNAc
# Procedure, shortened: as §1
# [16] = molecular target: Gal(b1-4)GlcNAc(b1-3)Gal(b1-4)GlcNAc(b1-3)[Gal(b1-4)GlcNAc(b1-3)Gal(b1-4)GlcNAc(b1-6)]GalNAc
# Procedure, shortened: as §1
# [17] = molecular target: Gal(b1-4)GlcNAc(b1-3)Gal(b1-4)[Fuc(a1-3)]GlcNAc(b1-3)Gal(b1-4)[Fuc(a1-3)]GlcNAc
# Procedure, shortened: as §1
# Gal3S(b1-4)Glc = molecular target: Gal3S(b1-4)Glc
# Procedure, shortened: as §1
# [18] = molecular target: Gal3S(b1-4)[Fuc(a1-3)]GlcNAc6S
# Procedure, shortened: as §1
# Gal3S6S(b1-4)GlcNAc = molecular target: Gal3S6S(b1-4)GlcNAc
# Procedure, shortened: as §1
# Gal4S6S(b1-4)GlcNAc = molecular target: Gal4S6S(b1-4)GlcNAc
# Procedure, shortened: as §1
# Gal6S(b1-4)GlcNAc6S = molecular target: Gal6S(b1-4)GlcNAc6S
# Procedure, shortened: as §1
# [19] = molecular target: GalNAc(a1-3)GalNAc(b1-3)Gal(a1-4)Gal(b1-4)GlcNAc
# Procedure, shortened: as §1
# GalNAc(b1-4)GlcNAc6S = molecular target: GalNAc(b1-4)GlcNAc6S
# Procedure, shortened: as §1
# GlcA(b1-6)Gal = molecular target: GlcA(b1-6)Gal
# Procedure, shortened: as §1
binder,measurement,setting,value
B1,glycan array binding signal (z-score),[1],-0.344
same,glycan array binding signal (z-score),[2],-0.52
same,glycan array binding signal (z-score),[3],-0.597
same,glycan array binding signal (z-score),[4],0.47
same,glycan array binding signal (z-score),[5],2.04
same,glycan array binding signal (z-score),[6],-0.455
same,glycan array binding signal (z-score),Gal(a1-2)Gal,-0.171
same,glycan array binding signal (z-score),Gal(a1-3)Gal(b1-3)GlcNAc,9.37
same,glycan array binding signal (z-score),[7],2.84
same,glycan array binding signal (z-score),[8],-0.233
same,glycan array binding signal (z-score),[9],1.55
same,glycan array binding signal (z-score),Gal(b1-2)Gal,2.67
same,glycan array binding signal (z-score),Gal(b1-3)Gal,-0.517
same,glycan array binding signal (z-score),[10],-0.473
same,glycan array binding signal (z-score),[11],-0.574
same,glycan array binding signal (z-score),[12],4.02
same,glycan array binding signal (z-score),[13],2.55
same,glycan array binding signal (z-score),Gal(b1-4)Gal,1.31
same,glycan array binding signal (z-score),[14],0.403
same,glycan array binding signal (z-score),[15],-0.558
same,glycan array binding signal (z-score),[16],-0.532
same,glycan array binding signal (z-score),[17],-0.413
same,glycan array binding signal (z-score),Gal3S(b1-4)Glc,4.4
same,glycan array binding signal (z-score),[18],3.79
same,glycan array binding signal (z-score),Gal3S6S(b1-4)GlcNAc,2.51
same,glycan array binding signal (z-score),Gal4S6S(b1-4)GlcNAc,-0.39
same,glycan array binding signal (z-score),Gal6S(b1-4)GlcNAc6S,0.739
same,glycan array binding signal (z-score),[19],-0.368
same,glycan array binding signal (z-score),GalNAc(b1-4)GlcNAc6S,-0.574
same,glycan array binding signal (z-score),GlcA(b1-6)Gal,1.15
